# High-throughput results: PubChem BioAssay, several laboratories
# Most compounds without a hit are left out; they make up all but 1.6% or so of the library.
# ATG4B inhibitor: inhibitors of human ATG4B cysteine protease; 340,000 tested, 0.51% active; inhibition, % at 8.33 µM; ATG4B cleavage of LC3-PLA2, NBD-HPC fluorescence, 1 h; in the data active = inhibition above about 40%
# PKA-R1A act: activates the PKA-R1A holoenzyme complex. 340,000 tested, 0.083% active. activation, % at 11.4 µM. AID 504707. PKA-R1A dissociation, Cy5-IP20 fluorescence polarization; scaled: DMSO 0%, 113 µM cGMP 100%. P00514+P68181;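 active = percent activation above the mean of all tested compounds plus 3 SD, cut at about 19% in these data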;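 note: higher means more PKAc released from R1A so a rise in polarization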
# VLA-4 inh: inhibition in a human VLA-4 binding assay; AID 2557; P13612; 330,000 tested, 0.2% active; VLA-4 expressing cells, ligand binding flow cytometry; inhibition, % (about 7 µM as worked out from the volumes in the protocol); in the data active = inhibition above about 50%
# PKA-R2B activ: activates the human PKA-R2B holoenzyme complex; P22694+P31323; PKA-R2B holoenzyme dissociation, Cy5-IP20 fluorescence polarization; R2B truncated from residue 108, S112A mutant; 0% DMSO only, 100% 113 µM cGMP; activation, % at 11.4 µM; 340,000 tested, 0.079% active;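 active = activation above a cutoff set at the mean over all compounds plus 3 SD, cut at about 18% in these data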;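 note: higher means more holoenzyme dissociation and a rise in polarization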
# CendR NRP1 mod: NRP-1/CendR interaction modulation. O14786. FAM-RPARPAR peptide binding to NRP-1, fluorescence polarization. inhibition, % at 25 µM. 360,000 tested, 0.85% active;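 active = inhibition or corrected inhibition above about 18%, plus a signal ratio from 0.5 to 1.5, limit read from the data, passing the limit was not always enough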
# Hits are given with their value; . = inactive; / = not tested or not shown.
SMILES,ATG4B inhibitor,PKA-R1A act,VLA-4 inh,PKA-R2B activ,CendR NRP1 mod
CN(Cc1ccccc1)C(=O)c1nc[nH]c1C(=O)N1CCN(C(=O)OC(C)(C)C)CC1,.,.,.,.,37
COc1ccc(C(C(=O)c2ccccc2)c2ccccc2)cc1 (stereo not drawn),/,/,/,/,.
COc1ccccc1N(C)S(=O)(=O)c1ccc(C(=O)Nc2cccc(Br)c2)cc1,.,.,.,.,27
Cc1ccc(S(=O)(=O)N2CCC(NC(=O)C3CCCCC3)CC2)cc1,.,.,.,.,.
CC(CN1CCCCC1)OC(=O)c1ccc(Cl)cc1Cl (stereo not drawn),.,.,.,.,22.3
CS(=O)(=O)N(CC(=O)Nc1ccc(Br)cc1F)C1CCCCC1,.,.,.,.,.
CCC(c1nnc(SCC(=O)Nc2ccc(N3CCOCC3)cc2)n1Cc1ccccc1)N(C)C (stereo not drawn),.,.,.,.,26.6
O=C(CNC(=O)c1ccccc1)NCCCSc1ccccc1,.,.,.,.,27
O=C(NCC(=O)N1CCN(Cc2ccccc2)CC1)c1cc(Cl)cc([N+](=O)[O-])c1,.,.,.,.,.
COc1cccc2cc(-c3nc4ccccc4o3)c(=O)oc12,.,.,.,.,30
O=C(Nc1cccc(S(=O)(=O)N2CCCCC2)c1)c1ccc([N+](=O)[O-])o1,.,.,.,.,35.9
C#CCOCCOCCOCCNc1nc(N2CCN(C(=O)[C@H](CCCCN)n3cc(CN)nn3)CC2)nc(N2CCN(C(=O)[C@H](CCC(=O)O)n3cc([C@@H](N)CCCCN)nn3)CC2)n1,.,.,.,.,.
CCOC(=O)C1=C(CSc2nccn2C)NC(=O)NC1c1cc(C)ccc1C (stereo not drawn),.,.,.,.,25.8
Cn1cc(C(=O)c2ccc(Cl)cc2Cl)cc1C(=O)N/N=C(\N)COc1ccccc1,.,.,.,.,35.9
O=C1C2C(c3ccccc3)C=CC(c3ccccc3)C2C(=O)N1CCCO (stereo not drawn),.,.,.,.,21.9
CC(C)CSC1=NSC2=NC(=O)/C(=C\c3cccs3)C(=N)N12,.,.,.,.,.
CCOC(=O)c1ccc(NC(=O)c2ccccc2)cc1,.,.,.,.,23.1
COc1ccc(N2CCN(S(=O)(=O)CCNC(=O)c3cc(=O)c4ccccc4o3)CC2)cc1,.,.,.,.,.
CCOC(=O)c1ccc(NC(=O)CN2CCc3ccccc3C2)cc1,.,.,.,.,38.2
Cc1cc2cc(CNC(=S)NCc3ccccc3)ccc2n1C,.,.,.,.,22.0
Cc1ccc2c(c1)c(=O)c1c3n2CCN(C(=O)CCl)C3CC1 (stereo not drawn),.,.,.,.,26
C#CCOCCOCCOCCNc1nc(N2CCN(C(=O)CCCCCCCCCCNC(=O)[C@H](CCCCN)n3cc(C[C@@H](C)CC)nn3)CC2)nc(N2CCN(C(=O)CCCCCCCCCCNC(=O)[C@@H]([C@H](C)O)n3cc(C)nn3)CC2)n1,53,.,.,.,.
O=C(O)C[C@H]1c2cc(F)ccc2S(=O)(=O)N1C1CCCCC1,.,.,.,.,25.1
COc1ccc(C(O)c2nc(-c3ccc(OC)c(OC)c3)cs2)cc1 (stereo not drawn),/,/,/,/,.
O=C1c2ccccc2C(=O)c2c1ccc(O)c2O,.,.,/,.,82.7
SMILES,ATG4B inhibitor,PKA-R1A act,VLA-4 inh,PKA-R2B activ,CendR NRP1 mod
CCOC(=O)[C@]12CCCC=C1N(CCc1ccc(OC)c(OC)c1)C(=O)[C@H](CC(=O)N1CCSCC1)C2,/,/,/,/,.
CCCc1nnc(NC(=O)CCCN2C(=O)c3ccccc3C2=O)s1,.,.,.,.,29
O=C1c2cccc3c([N+](=O)[O-])ccc(c23)C(=O)N1Cc1cccnc1,.,.,/,.,69
CCCS(=O)(=O)c1nc(S(=O)(=O)c2ccc(C)cc2)c(N2CCCC2)s1,.,.,.,.,19
CC1CC(C)CN(S(=O)(=O)c2cc3c4c(c2)CCN4C(=O)CC3)C1 (stereo not drawn),.,.,.,.,25
O=C(NCc1ccccc1)c1ccccc1C(=O)c1ncc[nH]1,.,.,.,.,27
O=C(NN1C(=O)/C(=C/C=C/c2ccccc2)SC1=S)c1ccncc1,.,.,.,.,.
Cc1cc(C)cc(N2C(=O)CC(n3nc(C)cc3C)C2=O)c1 (stereo not drawn),.,.,.,.,.
COc1ccc([C@@H]2[C@@H]3C(=O)N(C(C)(C)C)C(=O)[C@@H]3[C@]3(Cc4ccccc4)C(=O)N(c4cccc(F)c4)C(=O)N23)cc1,.,.,.,.,.
CC(C)c1ccc2c(c1)C(c1cccs1)=NNC(c1ccncc1)=N2,.,.,.,.,.
O=P(CCCCCCCCCP(=O)(c1ccccc1)c1ccccc1)(c1ccccc1)c1ccccc1,.,.,.,.,.
COc1ccc(C(=O)N2CCCC(Nc3ccc(F)c(F)c3)C2)c(OC)n1 (stereo not drawn),.,.,.,.,.
Cc1cc(C)n(C2CC(=O)N(c3cc(Cl)cc(Cl)c3)C2=O)n1 (stereo not drawn),.,.,.,.,35
COc1ccc(C(C#N)CC(=O)c2ccc(OCc3ccccc3)c(OC)c2)cc1OC (stereo not drawn),/,.,/,.,.
O=C(Nc1ccc(S(=O)(=O)NC2=NCCCCC2)cc1)c1ccc(Cl)c([N+](=O)[O-])c1,.,.,.,.,.
COc1cc2c(C#N)c(N3CCN(C)CC3)nc(N)c2c(N)n1,/,.,.,.,.
COc1ccc2cc(C(=O)NCc3ccccc3)c(=Nc3ccc(C(=O)O)cc3)oc2c1,.,.,.,.,46
Cc1ccc(NC(=O)CCC(=O)N2CCN(S(=O)(=O)c3ccc(C)cc3)CC2)cc1,.,.,.,.,45
COC(=O)[C@@H]1C[C@@H](c2ccccc2)[C@H](C)C1(C)C,.,.,.,.,.
CN1C[C@@H]2C(c3ccc(Cl)nc3)C3(c4ccccc4)CC2(C3)[C@H]1c1ccccc1 (stereo partly drawn),.,.,.,.,23
Oc1[nH]c(=S)sc1/C=C1\C(c2ccccc2)=Nc2ccccc21,99,.,.,.,.
NC(=O)c1cc(S(=O)(=O)N2CCCC2)ccc1OCCOc1ccccc1F,.,.,/,.,.
COc1ccc(-c2c(-c3ccccc3OC)sc3ccccc23)cc1OC,.,.,.,.,.
Cc1nnc(NC(=O)CSc2nnc(C(C)NC(=O)c3ccccc3F)n2C)s1 (stereo not drawn),.,.,.,.,.
COc1cc(/C=N/S(=O)(=O)CCc2ccccc2)cc(OC)c1O,.,.,.,.,39
SMILES,ATG4B inhibitor,PKA-R1A act,VLA-4 inh,PKA-R2B activ,CendR NRP1 mod
CC#CCN(Cc1ccco1)C(=O)C1CCC(=O)N(CCc2cccc(F)c2)C1 (stereo not drawn),/,.,/,.,.
CC(=O)Nc1ccc(-c2ccnc3c2CC(C(=O)Nc2cccc(N(C)C)c2)O3)cc1 (stereo not drawn),/,/,/,/,.
O=c1c2[nH]c3ccc(F)cc3c2ncn1CCN1CCOCC1,.,.,.,.,.
CC12CC3CC(C)(C1)CC(C(=O)NCc1ccncc1)(C3)C2,.,.,.,.,.
COC(=O)c1nc2n(n1)C(c1ccc(OC)c(OC)c1OC)C1=C(CCCC1=O)N2 (stereo not drawn),.,.,.,.,18
CCOc1ccc(NC(=O)CN(C)C(=O)CCCn2c(=O)oc3ccccc32)cc1OCC,.,.,.,.,.
O=C(O)c1cc(C2CC2)nn1-c1ccccc1,.,.,.,.,.
